Screening results (PubChem BioAssay)
This excerpt belongs to a sample that is enriched for hits.
E coli WT exp: E. coli BW25113 growth inhibition, expanded screen | AID 710 | OD600 absorbance | growth inhibition, % at 100 µM | hit rate 0.15% among 98,000;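 active means growth inhibition above about 50% at one test dose, limit read from the data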;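 further: growth measured after 20 h incubation at 37 °C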
Cav3 T inh: human Cav3.2 channel inhibition, primary screen; Cav3.2-expressing cells, Fluo-4 calcium fluorescence FDSS; active compounds read low; B-score at 10 µM; hit rate 4% among 100,000;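 active means single-dose well whose peak fluorescence ratio is a statistical outlier from its plate by either plate-standardised score or position-corrected B-score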
Target sequence (O95180 whole entry, looked up): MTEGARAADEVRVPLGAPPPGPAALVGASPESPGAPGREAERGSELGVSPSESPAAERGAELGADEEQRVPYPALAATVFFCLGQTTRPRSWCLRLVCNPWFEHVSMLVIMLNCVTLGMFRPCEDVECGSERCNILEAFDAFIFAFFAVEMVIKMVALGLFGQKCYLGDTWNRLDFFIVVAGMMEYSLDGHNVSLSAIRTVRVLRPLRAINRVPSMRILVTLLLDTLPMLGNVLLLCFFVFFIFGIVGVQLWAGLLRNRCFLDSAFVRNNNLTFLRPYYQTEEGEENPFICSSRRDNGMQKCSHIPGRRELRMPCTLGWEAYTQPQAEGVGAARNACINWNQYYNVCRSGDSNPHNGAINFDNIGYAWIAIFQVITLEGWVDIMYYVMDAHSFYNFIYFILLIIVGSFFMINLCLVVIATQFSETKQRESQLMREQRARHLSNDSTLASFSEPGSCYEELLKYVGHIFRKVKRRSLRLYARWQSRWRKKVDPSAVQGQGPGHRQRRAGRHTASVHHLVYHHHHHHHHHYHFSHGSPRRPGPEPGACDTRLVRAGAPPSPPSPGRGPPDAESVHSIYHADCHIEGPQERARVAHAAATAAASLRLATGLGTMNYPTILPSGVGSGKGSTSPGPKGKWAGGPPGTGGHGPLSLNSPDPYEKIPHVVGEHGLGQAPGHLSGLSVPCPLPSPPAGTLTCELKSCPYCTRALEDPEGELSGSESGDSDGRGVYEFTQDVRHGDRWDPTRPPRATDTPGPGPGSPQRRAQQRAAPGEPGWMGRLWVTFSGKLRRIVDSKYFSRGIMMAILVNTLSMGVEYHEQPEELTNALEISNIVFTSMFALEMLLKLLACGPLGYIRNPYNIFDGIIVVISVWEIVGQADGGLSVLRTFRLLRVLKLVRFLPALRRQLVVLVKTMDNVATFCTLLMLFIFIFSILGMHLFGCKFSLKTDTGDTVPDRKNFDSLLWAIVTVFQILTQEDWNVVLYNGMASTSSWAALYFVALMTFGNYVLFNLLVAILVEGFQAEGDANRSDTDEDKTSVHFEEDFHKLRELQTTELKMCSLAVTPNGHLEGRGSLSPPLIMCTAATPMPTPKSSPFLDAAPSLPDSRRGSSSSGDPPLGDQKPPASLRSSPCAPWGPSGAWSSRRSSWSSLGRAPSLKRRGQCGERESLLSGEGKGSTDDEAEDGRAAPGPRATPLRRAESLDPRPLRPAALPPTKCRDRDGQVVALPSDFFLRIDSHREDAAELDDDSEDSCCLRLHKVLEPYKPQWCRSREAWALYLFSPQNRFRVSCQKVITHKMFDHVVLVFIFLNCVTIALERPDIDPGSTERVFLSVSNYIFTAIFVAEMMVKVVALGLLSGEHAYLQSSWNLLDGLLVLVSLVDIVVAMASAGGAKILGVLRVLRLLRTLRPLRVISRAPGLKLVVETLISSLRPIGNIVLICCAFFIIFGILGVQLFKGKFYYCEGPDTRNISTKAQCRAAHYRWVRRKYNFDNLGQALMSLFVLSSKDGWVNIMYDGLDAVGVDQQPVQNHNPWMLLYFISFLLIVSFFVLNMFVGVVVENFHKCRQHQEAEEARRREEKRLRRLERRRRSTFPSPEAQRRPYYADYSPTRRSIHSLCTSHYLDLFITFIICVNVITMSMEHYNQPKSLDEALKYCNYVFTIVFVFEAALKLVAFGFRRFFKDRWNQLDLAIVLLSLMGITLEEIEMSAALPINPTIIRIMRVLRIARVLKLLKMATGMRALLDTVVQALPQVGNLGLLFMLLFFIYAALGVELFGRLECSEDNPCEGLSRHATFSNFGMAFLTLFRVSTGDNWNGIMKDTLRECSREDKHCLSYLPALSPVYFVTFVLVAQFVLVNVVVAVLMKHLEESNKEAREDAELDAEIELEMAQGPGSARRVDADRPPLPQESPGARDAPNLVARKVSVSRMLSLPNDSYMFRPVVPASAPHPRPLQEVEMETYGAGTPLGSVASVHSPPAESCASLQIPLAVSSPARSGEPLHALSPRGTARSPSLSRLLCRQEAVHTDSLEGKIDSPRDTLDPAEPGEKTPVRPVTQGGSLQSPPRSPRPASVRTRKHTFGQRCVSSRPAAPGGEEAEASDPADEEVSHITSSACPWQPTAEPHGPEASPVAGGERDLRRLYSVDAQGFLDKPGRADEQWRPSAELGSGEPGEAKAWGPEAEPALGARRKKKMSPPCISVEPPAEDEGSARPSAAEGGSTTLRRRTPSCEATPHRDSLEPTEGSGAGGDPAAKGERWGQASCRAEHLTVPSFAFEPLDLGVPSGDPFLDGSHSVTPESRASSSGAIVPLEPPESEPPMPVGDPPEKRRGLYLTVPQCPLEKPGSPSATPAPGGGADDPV
CD11b adhes inh: inhibitors of human CD11b/CD18 binding to fibrinogen | AID 1497 | hit rate 0.54% among 93,000 | P05107+P11215 | K562 CD11b/CD18 adhesion to fibrinogen, ATPlite luminescence; Mn2+ added to activate the integrin | inhibition, % at 10 µM;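 active means primary inhibition of 50% or more at 10 µM, then 40% or more on retest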
Mac1 fbg enh: enhancers of human CD11b/CD18 binding to fibrinogen; K562 CD11b/CD18 adhesion to fibrinogen, ATPlite luminescence; activation, % at 10 µM; hit rate 0.07% among 93,000; P05107+P11215;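 active means 10 µM primary screen giving 50% or more activity, confirmed by 40% or more on retest at that dose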
* hit, by the source's call; . = not tested or not shown.

SMILES	E coli WT exp	Cav3 T inh	CD11b adhes inh	Mac1 fbg enh
O=C(CSc1nnc(CN2CCOCC2)n1-c1ccccc1)N1CCc2ccccc21	-3.0	0.424	4.1	2.3
O=C(Cc1ccc(Br)cc1)NC1CCCCC1	-6.0	0.922	-0.9	-1.0
CCn1c(Cc2cccc3ccccc23)nnc1SCC(=O)Nc1nccs1	.	-5.85*	.	.
CC(C)CC(=O)Nc1ccc(-c2cn3ccsc3n2)cc1	-2.0	0.0522	45.9	-1.8
CCn1c(CNC(=O)Cc2ccc(OC)cc2)nnc1SCC(=O)Nc1nccs1	9.0	-1.65	-8.5	1.7
Cc1ccc(S(=O)(=O)NCCc2ccncc2)cc1	3.0	-0.0354	-46.4	7.2
COc1cccc(OCC(O)CN2CCC(Cc3ccccc3)CC2)c1 (centres undefined)	-5.0	-4.22*	-3.0	-5.1
O=C(c1ccco1)N1CCN(C(c2cccs2)c2nnnn2C2CCCCC2)CC1 (centres undefined)	5.0	0.345	-6.1	2.0
CCOC(=O)c1c(C)nc2c(c1-c1ccc(Cl)cc1)C(=O)CC(C)(C)C2	.	.	-11.0	5.7
CCCCN(CCCC)CP(=O)(c1ccccc1)c1ccccc1	6.0	-5.77*	-6.5	-2.9
COc1ccc(S(=O)(=O)N(Cc2ccccc2)Cc2nc(-c3ccccc3)no2)cc1	-14.0	-5.52*	.	.
O=C(CSc1nnc(-c2cc3ccccc3cc2O)n1Cc1ccco1)N1CCc2ccccc2C1	-9.0	-5.1*	21.2	2.6
Cc1ccc(-c2nnc(SCC(=O)Nc3ccc4c(c3)oc3ccccc34)n2C)c(Cl)c1	-4.0	-0.971	59.9*	-8.1
CCC(=O)NC(=S)Nc1ccc(NC(=O)c2ccc([N+](=O)[O-])cc2Cl)cc1	.	.	3.3	2.9
O=C(CNC(=O)Cc1ccccc1)NCC(=O)OCc1ccc(C(=O)c2ccccc2)cc1	7.0	-2.46	10.9	-0.4
CCn1cc(C(=O)NCc2ccco2)c(=O)c2cc(S(=O)(=O)N3CCc4ccccc4C3)ccc21	-8.0	-2.33	-1.8	-2.0
O=C(COc1cccc2ccccc12)N1c2ccccc2CCc2ccccc21	-17.0	-6.65*	.	.
COc1ccc(C2NC(=O)c3sc(=S)n(-c4ccccc4)c3N2)cc1 (centres undefined)	0.0	-8.37*	-3.6	-6.6
CCOC(=O)Cn1c(S(=O)(=O)Cc2ccc(Cl)cc2)nc(-c2ccccc2)c1-c1ccccc1	1.0	-5.61*	.	.
Cc1ccccc1OCC(=O)N1N=C(C(F)(F)F)CC1(O)C(C)(C)C (centres undefined)	.	-8.24*	.	.
COc1ccc(C(=O)NNC(=S)NC(=O)c2ccco2)cc1	80.0*	-5.54*	.	.
Cc1cccc(NS(=O)(=O)c2ccc(C)c(C(=O)OCC(=O)Nc3cc(C)on3)c2)c1	0.0	-4.06	-3.2	-0.8
Cc1ccc(NC(=O)CN(c2ccccc2)S(=O)(=O)N(C)C)cc1C	.	-3.64*	.	.
O=C1COc2ccc(C(=O)CSc3nnc(Cc4cccs4)n3-c3ccccc3)cc2N1	33.0	-5.36*	-7.0	-1.8
O=C(CN(C(=O)CSc1nc2ccccc2o1)c1cccc(F)c1)NC1CCCCC1	4.0	-5.63*	.	.
SMILES	E coli WT exp	Cav3 T inh	CD11b adhes inh	Mac1 fbg enh
COCCN1CSC(=S)N(Cc2ccco2)C1	62.0*	0.318	34.6	0.2
CN(C)S(=O)(=O)c1ccc(NC(=O)c2c(F)cccc2Cl)cc1	1.0	0.322	.	.
Cc1ccccc1-c1ccc(C(=O)Nc2cccc(F)c2)o1	.	-2.14	.	.
C#C[C@]1(O)CC[C@H]2[C@@H]3CCC4=Cc5oncc5C[C@]4(C)[C@H]3CC[C@@]21C	.	-4.54*	.	.
Cc1cc2cc(C)c3nnc(SCC(=O)N4CCc5ccccc54)n3c2cc1C	-6.0	-0.0047	.	.
CCc1cc(/C(Cc2csc(C)n2)=N/O)c(O)cc1O	-7.0	-5.22*	79.5*	-9.1
O=C(COc1ccc(Br)cc1)N1CCC(c2ccccc2)C1 (centres undefined)	11.0	-4.13*	.	.
CCOC(=O)Cc1c(C)nc2c(-c3cccc(Br)c3)c[nH]n2c1=O	12.0	-5.84*	16.7	-6.3
O=C(COc1ccc(Br)cc1)N1CCOCC1	.	1.03	.	.
CCCC(=O)Nc1ccc(Sc2ccc([N+](=O)[O-])cc2)cc1	1.0	-1.84	12.5	-1.6
O=C(CC(c1ccccc1)c1ccccc1)OCn1nnc2ccccc2c1=O	-23.0	-4.94*	18.6	-0.9
CC1CCCN(S(=O)(=O)c2ccc(C(=O)Nc3nnc(-c4ccccc4Cl)o3)cc2)C1 (centres undefined)	-9.0	-7.32*	-24.3	1.5
CC(=O)Nc1cc2c(cc1C(=O)c1ccc(C)cc1)OCCO2	-2.0	-5.25*	-1.5	3.2
COc1ccc(C(NC(=O)N2CC(C)OC(C)C2)C(Cl)(Cl)Cl)cc1F (centres undefined)	.	.	-4.5	5.2
Cc1cccc(C)c1OCC(=O)Nc1cccc(NC(=O)c2ccco2)c1	-14.0	-4.8*	.	.
Cc1ccc(-c2noc(CN(C(=O)Cc3ccccc3)C(C)C)n2)cc1	0.0	-3.43	4.6	-5.8
CC1=C([N+](=O)[O-])C(c2ccccc2)C2=C(N1)c1ccccc1C2=O (centres undefined)	1.0	-3.83*	31.3	-4.2
COc1cccc(C(=O)OCCN2CCCCC2)c1	.	-9.39*	.	.
Cc1ccccc1N(CC(=O)NCCc1ccccc1)C(=O)c1ccc(N2CCCC2)nc1	-8.0	-4.77*	-2.6	-2.0
COc1ncccc1-c1nnn(-c2ccccc2)n1	.	0.0348	.	.
CCOc1ccc(Br)cc1CC(=O)O	-2.0	0.139	.	.
C=CCNC(=S)NNC(=O)C(CCCC)CC(C)(C)O (centres undefined)	.	0.524	.	.
CC(Oc1ccc(Cl)cc1Cl)C(=O)N/N=C1\CCCc2ccccc21 (centres undefined)	-2.0	-0.0639	-0.1	-2.2
O=S(=O)(NCCCc1ccccc1)c1ccc(Cl)cc1	.	.	8.4	12.1
Cc1cccc(-n2nnnc2SCC(=O)c2cc(C)n(CC3CCCO3)c2C)c1 (centres undefined)	-32.0	-5.43*	7.6	0.0
SMILES	E coli WT exp	Cav3 T inh	CD11b adhes inh	Mac1 fbg enh
CCn1cc(C(=O)NCc2ccco2)c(=O)c2cc(S(=O)(=O)N3CC(C)CC(C)C3)ccc21 (centres undefined)	-5.0	-8.11*	7.8	-2.9
CCOC(=O)C1=C(CC)Nc2ccccc2N=C1NC(=O)Nc1ccc(Cl)c(Cl)c1	18.0	-3.82	90.5*	-13.0
COc1ccc(Oc2cc(C(F)(F)F)cnc2C(N)=O)cc1	-11.0	.	-7.6	-1.7
Cn1c2ccccc2c(=O)c2c(=O)n(C3CCCCC3)c(-c3cccs3)nc21	16.0	-4.31*	-1.4	-4.2
CC(NS(=O)(=O)c1ccccc1)C(=O)Nc1nccs1 (centres undefined)	5.0	-0.0811	.	.
OCCN1CCN(C(c2cccs2)c2ccc3cccnc3c2O)CC1 (centres undefined)	15.0	0.565	-10.4	5.0
O=C1NC(=NCc2ccccc2)S/C1=C\c1ccccc1	.	.	-1.6	-0.5
CCCCNC(=O)c1onc(CSc2cccc3ccccc23)c1C(=O)O	-11.0	-3.1*	.	.
